# Reference: PubChem BioAssay (NCI)
# Compounds without any hit were thinned out: in the full panel of roughly 79,000, 15% have a hit. Activity calls are given as the source filed them. Rule as the data show it: active = growth inhibition above about 70%; inactive = the rest.
# Columns and labels:
# [1] = NCI Yeast Anticancer Drug Screen. Data for the mec2-1 strain (AID 157); conditions: S. cerevisiae mec2-1 strain, hits give high values
# Procedure, shortened: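 Test agents were screened against the mec2-1 yeast strain, with defined DNA repair or cell cycle alteration. Growth was scored as inhibition against vehicle-only controls.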
# [2] = NCI Yeast Anticancer Drug Screen. Data for the rad14 strain (AID 159);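 also: 0% = growth of vehicle-treated control cultures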; conditions: S. cerevisiae rad14 strain growth inhibition, hits give high values
# Procedure, shortened: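 Readout: yeast growth inhibition, referenced to vehicle-only cultures. Strain bears a defined alteration in DNA damage repair.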
# [3] = NCI Yeast Anticancer Drug Screen. Data for the sgs1 mgt1 strain (AID 161);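 also: 0% = growth of cultures given vehicle only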; conditions: S. cerevisiae sgs1 mgt1 strain, hits give high values
# Procedure, shortened: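 Read-out: growth inhibition vs vehicle controls. Cells: mutant yeast strain deficient in DNA damage repair.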
# [4] = NCI Yeast Anticancer Drug Screen. Data for the CLN2oe strain (AID 163);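 also: 0% = growth of vehicle-only control cultures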; conditions: S. cerevisiae CLN2oe strain, hits give high values
# Procedure, shortened: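 Here, growth inhibition in a cell-cycle-altered yeast strain after compound exposure was quantified against vehicle control growth.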
# [5] = NCI Yeast Anticancer Drug Screen. Data for the cln2 rad14 strain (AID 165);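 also: 0% = growth equal to vehicle treated cultures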; conditions: S. cerevisiae cln2 rad14 strain, hits give high values
# Procedure, shortened: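 Growth of compound-exposed yeast (cln2 rad14 genotype) measured and expressed as inhibition relative to vehicle.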
# [6] = NCI Yeast Anticancer Drug Screen. Data for the bub3 strain (AID 167); conditions: S. cerevisiae bub3 mutant strain, hits give high values
# Procedure, shortened: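 Part of a panel of yeast mutants defective in DNA damage repair or cell cycle regulation. Each strain is grown with compound, and inhibition is calculated relative to solvent-treated cultures.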
# [7] = NCI Yeast Anticancer Drug Screen. Data for the wt2 strain (AID 169);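 also: 0% = growth of vehicle-treated yeast cultures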; conditions: S. cerevisiae wt2 strain growth inhibition, hits give high values
# Procedure, shortened: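 Genetically defined yeast strains from a DNA-repair/cell-cycle panel were used. Compound-exposed yeast growth was measured, and the inhibition was calculated relative to vehicle treatment.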
# [8] = NCI Yeast Anticancer Drug Screen. Data for the mlh1 strain (AID 171);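 also: 0% = growth of vehicle-treated control cultures of the same strain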; conditions: S. cerevisiae mlh1 strain growth inhibition, hits give high values
# Procedure, shortened: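 Here the genetically defined yeast mutant is grown with each compound, and the extent to which its growth falls below that of vehicle-exposed cells is reported.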
# [9] = NCI Yeast Anticancer Drug Screen. Data for the sgs1 strain (AID 173);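 also: 0% = growth of vehicle-only control cultures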; conditions: S. cerevisiae sgs1 mutant, hits give high values
# Procedure, shortened: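 Relative growth inhibition, referenced to vehicle, was determined in a yeast strain with a defined alteration affecting DNA damage repair or cell cycle control after compound exposure.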
# [10] = NCI Yeast Anticancer Drug Screen. Data for the mlh1 rad18 strain (AID 175); conditions: S. cerevisiae mlh1 rad18 strain growth inhibition, hits give high values
# Procedure, shortened: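 In this whole-cell yeast screen, a strain with altered DNA damage repair is challenged with compound, and its growth is measured against matched vehicle-treated controls.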
# [11] = NCI Yeast Anticancer Drug Screen. Data for the rad18 strain (AID 177); conditions: S. cerevisiae rad18 mutant growth inhibition, hits give high values
# Procedure, shortened: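 Screen uses a yeast strain with a defined lesion in DNA damage repair; compound effect is read as loss of growth compared to untreated vehicle cultures.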
# [12] = NCI Yeast Anticancer Drug Screen. Data for the wt1 strain (AID 149);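 also: 0% = growth of vehicle-treated wt1 cultures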; conditions: S. cerevisiae wt1 strain (SPY 50644) growth inhibition, hits give high values
# Procedure, shortened: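 The wt1 strain was treated with compounds, and growth was compared with vehicle-treated cultures to give inhibition.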
# [13] = NCI Yeast Anticancer Drug Screen. Data for the rad50EPP+ strain (AID 151);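 also: 0% = growth of vehicle-treated control cultures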; conditions: S. cerevisiae rad50 mutant strain, hits give high values
# Procedure, shortened: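 One strain with a rad50 alteration (rad50EPP+) was compound-treated, its growth then compared to that of vehicle controls.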
# [14] = NCI Yeast Anticancer Drug Screen. Data for the mgt1 strain (AID 153); conditions: S. cerevisiae mgt1 mutant growth inhibition, hits give high values
# Procedure, shortened: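 After exposure of the mgt1 yeast mutant to compound, growth was measured and reported as inhibition compared with vehicle controls.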
# [15] = NCI Yeast Anticancer Drug Screen. Data for the rad50 strain (AID 155);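 also: 0% = growth of vehicle-only cultures of the same strain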; conditions: S. cerevisiae rad50 strain growth inhibition, hits give high values
# Procedure, shortened: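 Cells are treated with compound, grown, and their growth is then scored against vehicle-only cultures of the same repair-deficient yeast strain.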
# [16] = at 5.0 µM (retest, dose inferred, filed as 0.5)
# [17] = at 50.0 µM (retest, dose inferred, filed as 5.0)
smiles,measurement,setting,value
O=C(N/N=C/c1ccc2c(c1)CCC2)c1ccccc1[N+](=O)[O-],growth inhibition,[1]; at 100.0 µM,94% (active)
same,growth inhibition,[2]; at 1.2 µM,-10% (inactive)
same,growth inhibition,[2]; at 3.7 µM,-8% (inactive)
same,growth inhibition,[2]; at 11.0 µM,2% (inactive)
same,growth inhibition,[2]; at 33.0 µM,6% (inactive)
same,growth inhibition,[2]; at 100.0 µM,95% (active)
same,growth inhibition,[3]; [16],-13% (inactive)
same,growth inhibition,[3]; [17],53% (inactive)
same,growth inhibition,[4]; at 1.2 µM,-3% (inactive)
same,growth inhibition,[4]; at 3.7 µM,-5% (inactive)
same,growth inhibition,[4]; at 11.0 µM,21% (inactive)
same,growth inhibition,[4]; at 33.0 µM,18% (inactive)
same,growth inhibition,[4]; at 100.0 µM,94% (active)
same,growth inhibition,[5]; [16],71% (active)
same,growth inhibition,[5]; [17],70% (active)
same,growth inhibition,[6]; at 1.2 µM,5% (inactive)
same,growth inhibition,[6]; at 3.7 µM,19% (inactive)
same,growth inhibition,[6]; [16],34% (inactive)
same,growth inhibition,[6]; at 11.0 µM,23% (inactive)
same,growth inhibition,[6]; at 33.0 µM,33% (inactive)
same,growth inhibition,[6]; [17],49% (inactive)
same,growth inhibition,[6]; at 100.0 µM,96% (active)
same,growth inhibition,[7]; at 1.2 µM,16% (inactive)
same,growth inhibition,[7]; at 3.7 µM,12% (inactive)
same,growth inhibition,[7]; at 11.0 µM,12% (inactive)
same,growth inhibition,[7]; at 33.0 µM,37% (inactive)
same,growth inhibition,[7]; at 100.0 µM,97% (active)
same,growth inhibition,[8]; at 1.2 µM,-19% (inactive)
same,growth inhibition,[8]; at 3.7 µM,-20% (inactive)
same,growth inhibition,[8]; at 11.0 µM,-43% (inactive)
same,growth inhibition,[8]; at 33.0 µM,18% (inactive)
same,growth inhibition,[8]; at 100.0 µM,95% (active)
same,growth inhibition,[9]; at 1.2 µM,15% (inactive)
same,growth inhibition,[9]; at 3.7 µM,23% (inactive)
same,growth inhibition,[9]; at 11.0 µM,30% (inactive)
same,growth inhibition,[9]; at 33.0 µM,42% (inactive)
same,growth inhibition,[9]; at 100.0 µM,96% (active)
same,growth inhibition,[10]; [16],36% (inactive)
same,growth inhibition,[10]; [17],99% (active)
same,growth inhibition,[10]; at 50.0 µM,81.7% (active)
same,growth inhibition,[11]; at 1.2 µM,8% (inactive)
same,growth inhibition,[11]; at 3.7 µM,13% (inactive)
same,growth inhibition,[11]; at 11.0 µM,9% (inactive)
same,growth inhibition,[11]; at 33.0 µM,12% (inactive)
same,growth inhibition,[11]; at 100.0 µM,96% (active)
CCOC(=O)c1sc2[n+](c1C)C(=O)/C(=C/c1cc(OC)c(OC)c(OC)c1)S2,growth inhibition,[12]; at 1.2 µM,3% (inactive)
same,growth inhibition,[12]; at 3.7 µM,2% (inactive)
same,growth inhibition,[12]; at 11.0 µM,9% (inactive)
same,growth inhibition,[12]; at 33.0 µM,56% (inactive)
same,growth inhibition,[12]; at 100.0 µM,88% (active)
same,growth inhibition,[13]; at 1.2 µM,2% (inactive)
same,growth inhibition,[13]; at 3.7 µM,6% (inactive)
same,growth inhibition,[13]; at 11.0 µM,19% (inactive)
same,growth inhibition,[13]; at 33.0 µM,45% (inactive)
same,growth inhibition,[13]; at 100.0 µM,76% (active)
same,growth inhibition,[14]; at 1.2 µM,9% (inactive)
same,growth inhibition,[14]; at 3.7 µM,12% (inactive)
same,growth inhibition,[14]; at 11.0 µM,54% (inactive)
same,growth inhibition,[14]; at 33.0 µM,86% (active)
same,growth inhibition,[14]; at 100.0 µM,93% (active)
same,growth inhibition,[15]; at 1.2 µM,9% (inactive)
same,growth inhibition,[15]; at 3.7 µM,16% (inactive)
same,growth inhibition,[15]; [16],1% (inactive)
same,growth inhibition,[15]; at 11.0 µM,18% (inactive)
same,growth inhibition,[15]; at 33.0 µM,68% (inactive)
same,growth inhibition,[15]; [17],35% (inactive)
same,growth inhibition,[15]; at 50.0 µM,41% (inactive)
same,growth inhibition,[15]; at 100.0 µM,87% (active)
same,growth inhibition,[1]; at 1.2 µM,21% (inactive)
same,growth inhibition,[1]; at 3.7 µM,18% (inactive)
same,growth inhibition,[1]; [16],6% (inactive)
same,growth inhibition,[1]; at 11.0 µM,34% (inactive)
same,growth inhibition,[1]; at 33.0 µM,76% (active)
same,growth inhibition,[1]; [17],51% (inactive)
same,growth inhibition,[1]; at 50.0 µM,52.5% (inactive)
same,growth inhibition,[1]; at 100.0 µM,92% (active)
same,growth inhibition,[2]; at 1.2 µM,12% (inactive)
same,growth inhibition,[2]; at 3.7 µM,3% (inactive)
same,growth inhibition,[2]; at 11.0 µM,28% (inactive)
same,growth inhibition,[2]; at 33.0 µM,77% (active)
same,growth inhibition,[2]; at 100.0 µM,92% (active)
same,growth inhibition,[3]; [16],-4% (inactive)
same,growth inhibition,[3]; [17],64% (inactive)
same,growth inhibition,[3]; at 50.0 µM,80.5% (active)
same,growth inhibition,[4]; at 1.2 µM,11% (inactive)
same,growth inhibition,[4]; at 3.7 µM,5% (inactive)
same,growth inhibition,[4]; at 11.0 µM,26% (inactive)
same,growth inhibition,[4]; at 33.0 µM,76% (active)
same,growth inhibition,[4]; at 100.0 µM,83% (active)
same,growth inhibition,[5]; [16],13% (inactive)
same,growth inhibition,[5]; [17],78% (active)
same,growth inhibition,[5]; at 50.0 µM,55.5% (inactive)
same,growth inhibition,[6]; at 1.2 µM,12% (inactive)
same,growth inhibition,[6]; at 3.7 µM,7% (inactive)
same,growth inhibition,[6]; [16],-10% (inactive)
same,growth inhibition,[6]; at 11.0 µM,21% (inactive)
same,growth inhibition,[6]; at 33.0 µM,60% (inactive)
same,growth inhibition,[6]; [17],12% (inactive)
same,growth inhibition,[6]; at 50.0 µM,40.9% (inactive)
same,growth inhibition,[6]; at 100.0 µM,66% (inactive)
same,growth inhibition,[7]; at 1.2 µM,2% (inactive)
same,growth inhibition,[7]; at 3.7 µM,3% (inactive)
same,growth inhibition,[7]; at 11.0 µM,47% (inactive)
same,growth inhibition,[7]; at 33.0 µM,85% (active)
same,growth inhibition,[7]; at 100.0 µM,95% (active)
same,growth inhibition,[8]; at 1.2 µM,9% (inactive)
same,growth inhibition,[8]; at 3.7 µM,9% (inactive)
same,growth inhibition,[8]; at 11.0 µM,36% (inactive)
same,growth inhibition,[8]; at 33.0 µM,82% (active)
same,growth inhibition,[8]; at 100.0 µM,93% (active)
same,growth inhibition,[9]; at 1.2 µM,17% (inactive)
same,growth inhibition,[9]; at 3.7 µM,23% (inactive)
same,growth inhibition,[9]; at 11.0 µM,48% (inactive)
same,growth inhibition,[9]; at 33.0 µM,90% (active)
same,growth inhibition,[9]; at 100.0 µM,95% (active)
same,growth inhibition,[10]; [16],6% (inactive)
same,growth inhibition,[10]; [17],60% (inactive)
same,growth inhibition,[10]; at 50.0 µM,25.1% (inactive)
same,growth inhibition,[11]; at 1.2 µM,19% (inactive)
same,growth inhibition,[11]; at 3.7 µM,27% (inactive)
same,growth inhibition,[11]; at 11.0 µM,40% (inactive)
same,growth inhibition,[11]; at 33.0 µM,75% (active)
same,growth inhibition,[11]; at 100.0 µM,88% (active)
